In ChEMBL document CHEMBL1961873, “Compounds: GSK PKIS; Assays: Nanosyn kinase panel” (2012):
Where “and” joins values, the source holds several entries; their conditions need not be identical. Equal entries are not always repeated.

What was measured:
[1] = target: Death-associated protein kinase 1 (Homo sapiens) (UniProt P53355); details: at 1 µM;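 note: each value is a mean inhibition figure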
[2] = target: T1, Serine/threonine-protein kinase DCLK2 (Homo sapiens) (UniProt Q8N568); details: at 0.1 µM
T1 sequence (whole entry): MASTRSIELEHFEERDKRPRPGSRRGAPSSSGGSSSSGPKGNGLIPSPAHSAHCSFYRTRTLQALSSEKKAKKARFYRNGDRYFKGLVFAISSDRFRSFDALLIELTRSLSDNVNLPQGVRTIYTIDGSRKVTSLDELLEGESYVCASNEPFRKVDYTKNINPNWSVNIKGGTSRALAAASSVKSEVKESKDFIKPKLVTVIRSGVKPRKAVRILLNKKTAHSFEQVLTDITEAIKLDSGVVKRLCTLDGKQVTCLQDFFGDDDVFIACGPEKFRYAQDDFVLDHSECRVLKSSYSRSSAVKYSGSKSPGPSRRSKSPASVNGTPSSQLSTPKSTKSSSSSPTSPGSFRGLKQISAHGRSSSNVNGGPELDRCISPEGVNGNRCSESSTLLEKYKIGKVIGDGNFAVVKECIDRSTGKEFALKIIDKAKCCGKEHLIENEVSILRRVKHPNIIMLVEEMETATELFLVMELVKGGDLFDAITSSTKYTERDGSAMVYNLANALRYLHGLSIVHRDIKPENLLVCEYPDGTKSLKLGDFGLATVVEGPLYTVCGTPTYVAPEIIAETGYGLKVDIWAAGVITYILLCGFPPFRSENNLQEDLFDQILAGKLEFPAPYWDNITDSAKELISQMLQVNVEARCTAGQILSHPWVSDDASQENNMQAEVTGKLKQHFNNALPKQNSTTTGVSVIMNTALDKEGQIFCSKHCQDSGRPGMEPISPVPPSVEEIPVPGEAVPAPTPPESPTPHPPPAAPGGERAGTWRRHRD

[3] = target: T1, Serine/threonine-protein kinase DCLK2 (Homo sapiens); details: at 1 µM
[4] = target: MAP kinase-activated protein kinase 2 (Homo sapiens) (UniProt P49137); details: at 0.1 µM
[5] = target: MAP kinase-activated protein kinase 2 (Homo sapiens) (UniProt P49137); details: at 1 µM
[6] = target: MAP kinase-activated protein kinase 3 (Homo sapiens) (UniProt Q16644); details: at 0.1 µM
[7] = target: MAP kinase-activated protein kinase 3 (Homo sapiens) (UniProt Q16644); details: at 1 µM
[8] = target: Serine/threonine-protein kinase MARK1 (Homo sapiens) (UniProt Q9P0L2); details: at 0.1 µM
[9] = target: Serine/threonine-protein kinase MARK1 (Homo sapiens) (UniProt Q9P0L2); details: at 1 µM
[10] = target: MAP/microtubule affinity-regulating kinase 3 (Homo sapiens) (UniProt P27448); details: at 0.1 µM
[11] = target: MAP/microtubule affinity-regulating kinase 3 (Homo sapiens) (UniProt P27448); details: at 1 µM
[12] = target: T2, MAP/microtubule affinity-regulating kinase 4 (Homo sapiens) (UniProt Q96L34); details: at 0.1 µM
T2 sequence (whole entry): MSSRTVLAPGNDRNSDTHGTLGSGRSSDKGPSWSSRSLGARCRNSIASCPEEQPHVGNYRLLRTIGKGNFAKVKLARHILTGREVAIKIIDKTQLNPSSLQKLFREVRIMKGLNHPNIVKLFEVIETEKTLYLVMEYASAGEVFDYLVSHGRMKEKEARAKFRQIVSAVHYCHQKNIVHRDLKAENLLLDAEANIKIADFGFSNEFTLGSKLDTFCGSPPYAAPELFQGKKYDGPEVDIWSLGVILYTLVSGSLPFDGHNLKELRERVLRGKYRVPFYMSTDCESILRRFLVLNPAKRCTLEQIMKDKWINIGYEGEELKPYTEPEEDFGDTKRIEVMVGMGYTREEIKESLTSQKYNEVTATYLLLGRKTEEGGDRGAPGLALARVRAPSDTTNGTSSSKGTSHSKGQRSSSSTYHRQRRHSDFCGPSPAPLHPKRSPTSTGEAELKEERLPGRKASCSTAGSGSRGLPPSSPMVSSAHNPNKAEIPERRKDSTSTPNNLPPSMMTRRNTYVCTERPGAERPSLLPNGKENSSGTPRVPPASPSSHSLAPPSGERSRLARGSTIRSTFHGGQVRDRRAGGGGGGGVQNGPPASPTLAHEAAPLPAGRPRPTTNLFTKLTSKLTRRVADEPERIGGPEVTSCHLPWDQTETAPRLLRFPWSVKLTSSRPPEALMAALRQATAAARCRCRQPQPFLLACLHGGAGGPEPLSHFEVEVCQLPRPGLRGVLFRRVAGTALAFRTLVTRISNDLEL

[13] = target: T2, MAP/microtubule affinity-regulating kinase 4 (Homo sapiens); details: at 1 µM
[14] = target: Maternal embryonic leucine zipper kinase (Homo sapiens) (UniProt Q14680); details: at 0.1 µM
[15] = target: Maternal embryonic leucine zipper kinase (Homo sapiens) (UniProt Q14680); details: at 1 µM
[16] = target: MAP kinase-interacting serine/threonine-protein kinase 1 (Homo sapiens) (UniProt Q9BUB5); details: at 0.1 µM
[17] = target: MAP kinase-interacting serine/threonine-protein kinase 1 (Homo sapiens) (UniProt Q9BUB5); details: at 1 µM
[18] = target: MAP kinase-interacting serine/threonine-protein kinase 2 (Homo sapiens) (UniProt Q9HBH9); details: at 0.1 µM
[19] = target: MAP kinase-interacting serine/threonine-protein kinase 2 (Homo sapiens) (UniProt Q9HBH9); details: at 1 µM
[20] = target: Serine/threonine-protein kinase MARK2 (Homo sapiens) (UniProt Q7KZI7); details: at 0.1 µM;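 note: mean percent inhibition of PAR-1Balpha kinase activity, reported from the GSK PKIS screen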

MAP kinase-interacting serine/threonine-protein kinase 1 (Homo sapiens), sequence (Q9BUB5 whole entry, looked up): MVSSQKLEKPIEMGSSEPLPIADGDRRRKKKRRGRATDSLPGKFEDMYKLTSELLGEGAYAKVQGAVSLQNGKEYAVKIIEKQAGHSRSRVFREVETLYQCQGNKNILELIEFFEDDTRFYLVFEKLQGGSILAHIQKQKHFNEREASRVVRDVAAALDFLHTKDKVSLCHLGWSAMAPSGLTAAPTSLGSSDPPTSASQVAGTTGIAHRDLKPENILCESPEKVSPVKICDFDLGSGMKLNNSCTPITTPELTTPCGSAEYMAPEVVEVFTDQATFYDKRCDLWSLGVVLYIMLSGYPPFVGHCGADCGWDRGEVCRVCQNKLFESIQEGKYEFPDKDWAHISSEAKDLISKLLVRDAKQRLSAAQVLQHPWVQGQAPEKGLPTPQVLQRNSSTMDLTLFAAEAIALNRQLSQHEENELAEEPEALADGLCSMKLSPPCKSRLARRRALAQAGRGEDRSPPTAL
Serine/threonine-protein kinase MARK1 (Homo sapiens), sequence (Q9P0L2 whole entry, looked up): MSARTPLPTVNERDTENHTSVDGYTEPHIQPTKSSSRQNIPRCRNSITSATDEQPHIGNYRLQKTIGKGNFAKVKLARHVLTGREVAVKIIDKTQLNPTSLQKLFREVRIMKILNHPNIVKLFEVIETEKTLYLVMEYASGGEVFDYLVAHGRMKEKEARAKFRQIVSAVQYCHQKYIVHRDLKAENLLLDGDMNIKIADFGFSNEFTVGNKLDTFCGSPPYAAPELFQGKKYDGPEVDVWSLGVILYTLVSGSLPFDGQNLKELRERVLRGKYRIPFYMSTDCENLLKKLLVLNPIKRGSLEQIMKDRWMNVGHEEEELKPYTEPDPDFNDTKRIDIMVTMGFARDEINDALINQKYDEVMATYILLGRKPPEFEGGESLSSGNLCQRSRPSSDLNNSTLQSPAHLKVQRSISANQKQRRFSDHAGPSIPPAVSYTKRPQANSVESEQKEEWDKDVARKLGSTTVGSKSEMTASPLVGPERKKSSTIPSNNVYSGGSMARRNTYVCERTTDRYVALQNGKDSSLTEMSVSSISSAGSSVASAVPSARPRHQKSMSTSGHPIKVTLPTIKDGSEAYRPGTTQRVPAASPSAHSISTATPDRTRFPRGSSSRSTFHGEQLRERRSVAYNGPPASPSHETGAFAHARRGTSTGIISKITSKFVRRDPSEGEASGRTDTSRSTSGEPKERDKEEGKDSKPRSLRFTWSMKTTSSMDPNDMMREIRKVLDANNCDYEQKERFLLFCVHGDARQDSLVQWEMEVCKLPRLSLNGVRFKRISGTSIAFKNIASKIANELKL
Maternal embryonic leucine zipper kinase (Homo sapiens), sequence (Q14680 whole entry, looked up): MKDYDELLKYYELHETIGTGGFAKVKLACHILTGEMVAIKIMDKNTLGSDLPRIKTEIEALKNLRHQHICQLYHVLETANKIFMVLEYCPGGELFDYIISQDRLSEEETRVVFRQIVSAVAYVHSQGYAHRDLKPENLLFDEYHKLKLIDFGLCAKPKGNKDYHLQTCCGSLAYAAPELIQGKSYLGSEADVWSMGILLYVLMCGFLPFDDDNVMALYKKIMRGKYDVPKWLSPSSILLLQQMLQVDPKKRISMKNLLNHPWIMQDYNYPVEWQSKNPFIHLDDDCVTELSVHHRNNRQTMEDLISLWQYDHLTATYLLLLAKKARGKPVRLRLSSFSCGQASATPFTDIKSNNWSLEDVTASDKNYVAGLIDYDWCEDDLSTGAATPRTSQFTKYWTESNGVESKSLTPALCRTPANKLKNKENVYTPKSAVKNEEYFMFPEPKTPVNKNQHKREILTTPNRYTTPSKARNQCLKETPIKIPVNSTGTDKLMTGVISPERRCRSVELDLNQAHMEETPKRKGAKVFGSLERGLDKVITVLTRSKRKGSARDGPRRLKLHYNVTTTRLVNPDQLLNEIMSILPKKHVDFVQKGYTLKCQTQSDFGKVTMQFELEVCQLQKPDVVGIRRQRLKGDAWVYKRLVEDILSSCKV
MAP/microtubule affinity-regulating kinase 3 (Homo sapiens), sequence (P27448 whole entry, looked up): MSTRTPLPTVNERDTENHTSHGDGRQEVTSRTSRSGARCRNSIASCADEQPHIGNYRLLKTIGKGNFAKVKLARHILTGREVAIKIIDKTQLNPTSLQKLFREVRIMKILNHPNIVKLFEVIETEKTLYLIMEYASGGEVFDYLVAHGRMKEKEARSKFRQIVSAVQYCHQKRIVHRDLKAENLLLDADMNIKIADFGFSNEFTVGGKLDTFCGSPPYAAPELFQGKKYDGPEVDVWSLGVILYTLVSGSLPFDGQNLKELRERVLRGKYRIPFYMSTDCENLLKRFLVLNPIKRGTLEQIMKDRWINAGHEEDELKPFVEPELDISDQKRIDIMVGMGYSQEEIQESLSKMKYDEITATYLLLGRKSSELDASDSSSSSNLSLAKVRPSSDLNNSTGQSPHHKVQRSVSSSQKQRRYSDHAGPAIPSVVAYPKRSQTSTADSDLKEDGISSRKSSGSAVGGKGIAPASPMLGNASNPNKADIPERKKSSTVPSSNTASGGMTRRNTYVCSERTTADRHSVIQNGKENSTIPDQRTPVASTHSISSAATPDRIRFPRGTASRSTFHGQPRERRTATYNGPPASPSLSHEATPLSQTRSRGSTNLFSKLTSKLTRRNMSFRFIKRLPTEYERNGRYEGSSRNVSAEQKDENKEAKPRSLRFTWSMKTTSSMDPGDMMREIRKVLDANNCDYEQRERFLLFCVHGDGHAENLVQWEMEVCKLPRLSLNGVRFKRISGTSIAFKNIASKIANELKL
MAP kinase-activated protein kinase 3 (Homo sapiens), sequence (Q16644 whole entry, looked up): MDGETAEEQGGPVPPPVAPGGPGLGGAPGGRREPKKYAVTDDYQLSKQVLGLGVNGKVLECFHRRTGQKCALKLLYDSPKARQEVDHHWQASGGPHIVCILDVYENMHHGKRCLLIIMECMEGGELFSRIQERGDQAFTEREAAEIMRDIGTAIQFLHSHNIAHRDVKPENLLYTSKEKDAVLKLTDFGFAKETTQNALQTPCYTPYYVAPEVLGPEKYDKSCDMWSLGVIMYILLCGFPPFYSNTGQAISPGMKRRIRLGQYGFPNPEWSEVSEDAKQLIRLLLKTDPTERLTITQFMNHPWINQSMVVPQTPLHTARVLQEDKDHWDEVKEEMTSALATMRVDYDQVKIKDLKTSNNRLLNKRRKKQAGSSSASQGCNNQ
MAP kinase-interacting serine/threonine-protein kinase 2 (Homo sapiens), sequence (Q9HBH9 whole entry, looked up): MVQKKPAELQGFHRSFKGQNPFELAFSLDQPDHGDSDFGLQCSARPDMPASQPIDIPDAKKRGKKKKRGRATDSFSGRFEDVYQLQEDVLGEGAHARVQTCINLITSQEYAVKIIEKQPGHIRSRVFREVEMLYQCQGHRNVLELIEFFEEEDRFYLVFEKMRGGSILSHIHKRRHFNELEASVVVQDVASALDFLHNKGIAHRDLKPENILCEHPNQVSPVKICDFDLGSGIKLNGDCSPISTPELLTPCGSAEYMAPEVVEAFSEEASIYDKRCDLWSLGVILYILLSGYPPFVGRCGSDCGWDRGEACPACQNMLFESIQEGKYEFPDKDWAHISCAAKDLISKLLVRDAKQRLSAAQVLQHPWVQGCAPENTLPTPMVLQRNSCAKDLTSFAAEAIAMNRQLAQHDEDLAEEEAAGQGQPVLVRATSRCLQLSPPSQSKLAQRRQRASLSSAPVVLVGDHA
Death-associated protein kinase 1 (Homo sapiens), sequence (P53355 whole entry, looked up): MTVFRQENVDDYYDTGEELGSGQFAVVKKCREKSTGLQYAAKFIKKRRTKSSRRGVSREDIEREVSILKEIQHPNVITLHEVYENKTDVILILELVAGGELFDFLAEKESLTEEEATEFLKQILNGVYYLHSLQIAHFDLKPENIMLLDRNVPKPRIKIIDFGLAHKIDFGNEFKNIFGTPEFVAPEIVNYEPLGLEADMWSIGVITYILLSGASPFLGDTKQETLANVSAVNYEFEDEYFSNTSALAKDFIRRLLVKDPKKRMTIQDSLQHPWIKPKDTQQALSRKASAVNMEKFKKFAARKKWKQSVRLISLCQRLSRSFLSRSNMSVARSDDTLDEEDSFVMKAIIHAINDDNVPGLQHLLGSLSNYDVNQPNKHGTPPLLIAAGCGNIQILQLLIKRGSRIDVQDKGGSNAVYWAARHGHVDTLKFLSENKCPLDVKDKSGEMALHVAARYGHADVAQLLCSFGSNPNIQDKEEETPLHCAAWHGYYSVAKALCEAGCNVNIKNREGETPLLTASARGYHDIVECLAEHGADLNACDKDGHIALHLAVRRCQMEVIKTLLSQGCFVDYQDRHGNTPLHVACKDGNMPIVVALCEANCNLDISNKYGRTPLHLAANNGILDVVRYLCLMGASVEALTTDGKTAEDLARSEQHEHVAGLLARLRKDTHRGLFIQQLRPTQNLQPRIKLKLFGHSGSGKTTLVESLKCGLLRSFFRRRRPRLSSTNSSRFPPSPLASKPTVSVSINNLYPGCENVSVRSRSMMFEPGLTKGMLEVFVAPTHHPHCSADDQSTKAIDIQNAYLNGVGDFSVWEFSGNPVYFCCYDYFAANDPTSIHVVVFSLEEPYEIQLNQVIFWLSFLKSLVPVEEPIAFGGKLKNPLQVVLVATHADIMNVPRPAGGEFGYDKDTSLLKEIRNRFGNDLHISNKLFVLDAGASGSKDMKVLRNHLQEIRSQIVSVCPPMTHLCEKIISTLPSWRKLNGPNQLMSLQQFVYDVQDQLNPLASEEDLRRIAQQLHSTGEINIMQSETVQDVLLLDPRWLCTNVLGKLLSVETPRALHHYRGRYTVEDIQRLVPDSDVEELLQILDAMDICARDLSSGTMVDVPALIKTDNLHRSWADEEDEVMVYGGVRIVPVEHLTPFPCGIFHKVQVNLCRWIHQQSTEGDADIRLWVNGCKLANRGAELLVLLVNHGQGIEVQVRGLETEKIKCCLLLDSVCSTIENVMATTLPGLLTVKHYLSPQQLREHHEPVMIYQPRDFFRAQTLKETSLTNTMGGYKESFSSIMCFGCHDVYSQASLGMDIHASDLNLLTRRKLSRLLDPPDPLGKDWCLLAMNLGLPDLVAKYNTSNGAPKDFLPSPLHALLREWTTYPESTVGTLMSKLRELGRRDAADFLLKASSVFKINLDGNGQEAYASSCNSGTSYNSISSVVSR

Structure (SMILES) | inhibition [1] | inhibition [2] | inhibition [3] | inhibition [4] | inhibition [5] | inhibition [6] | inhibition [7] | inhibition [8] | inhibition [9] | inhibition [10] | inhibition [11] | inhibition [12] | inhibition [13] | inhibition [14] | inhibition [15] | inhibition [16] | inhibition [17] | inhibition [18] | inhibition [19] | inhibition [20]
Cc1cc(O)cc(C)c1/C=C/c1cncc(C(=O)OC(C)(C)C)c1 | 1.3% | 4.19% | 6.15% | 1.72% | 1% | 1.97% | 2.47% | 2.3% | 2.93% | 2.5% | 1.89% | 0.38% | 0.19% | 3.07% | 5.89% | 4.59% | 16.7% | 1.84% | 9.67% | 0.13%
COC(=O)Nc1nc2cc(Oc3ccc(NC(=O)Nc4ccccc4)cc3)ccc2[nH]1 | 3.19% | -1.72% | 5.13% | 1.49% | 1.44% | 1.74% | 2.32% | 2.28% | 4.31% | 1.57% | 2.58% | 1.19% | 0.89% | 0.33% | 2.1% | 3% | 6.54% | 1.92% | 4.02% | 0.31%
CN1CCC(C(=O)Nc2n[nH]c3nc(-c4ccc(O)cc4)c(Br)cc23)CC1 | 2.5% and 1.28% | -1.57% and -0.96% | 5.44% and 10.2% | 1.56% and -0.15% | 1.12% | 2.88% and 0.82% | 2.79% and 1.9% | 3.54% and -0.23% | 8.58% and 1.5% | -0.22% and -0.59% | 2.99% and 3.23% | 2.14% and -0.03% | 4.18% and 0.65% | 3.6% and 2.34% | 11.7% and 8.84% | 55.1% and 58% | 77.6% and 84.9% | 6.5% and 5.49% | 36.9% and 34.7% | 1.43% and -2.51%
COc1cc(N2CCN(C(C)C)CC2)ccc1Nc1nc(Nc2cccc3ncccc23)c2cc[nH]c2n1 | -1.59% | -1.36% | -0.27% | -0.17% | -0.87% | -0.09% | 0.19% | 0.48% | 2.18% | 0.2% | 3.2% | 0.47% | 1.44% | -0.58% | 3.21% | 0.05% | 2.31% | -0.09% | 1.91% | -0.66%
COc1ccc(Nc2ncc(-c3ccccc3)o2)cc1OC | 1.47% | 0.15% | 5.3% | -0.12% | -0.35% | 0.05% | 0.81% | 2.68% | 20.4% | 4.59% | 26.7% | 2.3% | 19.4% | 0.74% | 8.76% | 2.58% | 28.8% | 4.65% | 26.1% | 1.48%
Cc1cc(O)cc(C)c1/C=C/c1cncc(C(N)=O)c1 | 1.91% | 1.42% | 3.35% | 1.06% | 0.98% | 1.57% | 1.76% | 2.85% | 3.03% | 3.52% | 3.59% | 0.98% | 1.6% | 3.07% | 3.76% | 9.34% | 44.9% | 4.98% | 37.8% | 0.97%
CNC(=O)c1sc(-n2cnc3cc(OC)c(OC)cc32)cc1OCc1ccccc1C(F)(F)F | 3% | 0.25% | 2.29% | 1.17% | 1.2% | 3.3% | 2.78% | 2.03% | 4.3% | 0.78% | 3.64% | 2.02% | 3.13% | 2.63% | 2% | 3.25% | 4.03% | 0.55% | 2.13% | -0.7%
CCS(=O)(=O)c1ccc(OC)c(Nc2ncc(-c3cccc(F)c3)o2)c1 | 7% | 1.71% | 1.48% | 2.52% | 3.2% | 7.02% | 7.04% | 1.75% | 4.44% | 3.77% | 2.56% | 2.11% | 2.65% | 7% | 15.4% | 3.79% | 19.5% | 1.15% | 12.2% | 2.49%
CNC(=O)c1ncccc1Nc1nc(Nc2cc3c(cc2OC)CCCN3C(=O)CN(C)C)nc2[nH]ccc12 | 7.57% | 1.66% | 3.04% | 2.23% | 1.51% | 3.6% | 2.72% | 4.87% | 6.32% | 5.9% | 3.77% | 2.04% | 4.01% | 3.77% | 18.2% | 2.12% | 3.28% | 1.22% | 1.54% | 2.14%
Cn1c(-c2nonc2N)nc2cnccc21 | 2.42% | 0% | 5.3% | 1.66% | 1.06% | 3.29% | 2.75% | 3.2% | 7.22% | 0.25% | 9.08% | 1.25% | 3.94% | 7.95% | 22.1% | 3.39% | 7.55% | 2.67% | 16.9% | 0.44%
O=C(Nc1n[nH]c2nnc(-c3cccnc3)cc12)C1CC1 | -2.01% | -0.69% | -0.41% | -0.72% | -0.2% | 0.08% | -0.37% | -0.14% | 0.29% | 0.23% | 1.25% | 0.54% | 0.56% | -0.51% | 1.48% | 0.68% | -0.29% | 0.77% | 2.11% | 0.83%
O=C1Nc2ccccc2/C1=C1\CCc2cc(O)ccc21 | -2.93% | 2.55% | 0.84% | -0.94% | -0.15% | -1.04% | -1.15% | 8.64% | 33.8% | 7.19% | 40.1% | 7.29% | 33.1% | 11.1% | 56.8% | 3.12% | 7.84% | 2.73% | 15.9% | 5.04%
